ChEMBL document CHEMBL4513216, “Probing the Open Global Health Chemical Diversity Library for Multistage-Active Starting Points for Next-Generation Antimalarials” (ACS Infect Dis, 2020)
The campaign covered roughly 69,000 compounds. About 8,600 (12%) showed an effect of 50% or more. Only a selection was taken, and strong results are over-represented in it overall.

Tested on: Plasmodium berghei
Assay: Screen against P. berghei liver stage (PbLuc), transformed with Luciferase, at 10uM
Assay type: functional, HepG2
Conditions: tested at 10 uM

| Structure (SMILES) | INHIBITION [%] |
| --- | --- |
| COc1ccc(OCCNCc2c(C)nn(C)c2N(C)C)cc1 | -7.1 |
| Fc1ccc(Sc2ccccc2CNC2=NCCN2)cc1 | 83.3 |
| c1c(CN2CCCC2)nc2n1CCNC2 | 33.4 |
| Cc1csc2ncnc(N3CCCC(Cn4cc(C(C)(C)O)nn4)C3)c12 (centres undefined) | 48.5 |
| CCC(C)N(Cc1cccnc1)C(=O)c1ccc(NS(=O)(=O)CC)cc1 (centres undefined) | 18.8 |
| Cc1ccccc1N1CCCN(C(=O)CN2C(=O)OC[C@@H]2C(C)C)CC1 | 23 |
| CC(C)(C)c1n[nH]cc1CNCC1CCN(C2CC2)C1 (centres undefined) | 26.3 |
| Cc1nc2c(Nc3cccc(C#N)c3)nc(N)nc2n1C | -42.8 |
| Cc1cc(C2CCCN2Cc2cccc(C(=O)Nc3nccs3)c2)no1 (centres undefined) | -30.7 |
| CCN1CCCN(S(=O)(=O)c2cnc3onc(C)c3c2)CC1 | 15.5 |
| NC(=O)[C@@H]1Cc2ccccc2CN1S(=O)(=O)N1CCCCCC1 | 32 |
| Cc1ccc(CN2CCO[C@H]3[C@H](OCc4cccnc4)CC[C@@H]32)o1 | 56.4 |
| C[C@@H]1CN(CC(=O)NCc2ccccn2)C[C@]1(C)O | 19.8 |
| Cc1cc(CN(C)C(=O)NC2CCN(C3CC3)CC2)no1 | 3.75 |
| CN(CCC#N)C(=O)CN1CCCC1c1ccsc1 (centres undefined) | 10.5 |
| CCc1nc(C2CCCN2C(=O)c2ccc3c(c2)nnn3CC)no1 (centres undefined) | 2.61 |
| CCOc1ccc(Cl)c(C(=O)N2CCCC(c3cc(C)[nH]n3)C2)n1 (centres undefined) | -4.13 |

| Structure (SMILES) | INHIBITION [%] |
| --- | --- |
| COCC1c2c(cnn2CC2CC2)CCN1Cc1ccc(OC)cc1 (centres undefined) | 53.1 |
| O=C1NCCCc2[nH]c(C3CCCN(C(=O)C4CC4)C3)nc21 (centres undefined) | 26.8 |
| CCc1cnc(C(C)NC(=O)N2CCCN(CC(F)F)CC2)s1 (centres undefined) | -37.8 |
| CCN(Cc1cccc(F)c1)Cn1nc(C)c2c(C)onc2c1=O | 11.4 |
| O=C(NCC1CCOC1)c1csc(-c2ccccc2)n1 (centres undefined) | -10.6 |
| CN1CCN(c2ncnc3c2CCN(c2ncc(F)cn2)CC3)CC1 | 24.9 |
| OC1(CNCCN2CCCc3ccccc32)CCNC1 (centres undefined) | 9.55 |
| Cc1nc(C)c(C)c(N2CCC(NCCOc3ccccc3)CC2)n1 | 77.8 |
| Cc1nc(CCC(N)=O)cc(C2CCNCC2)n1 | -10.8 |
| COc1ccc(CN2C[C@@H]3OCCN(CCN4CCCC4)[C@@H]3C2)cc1 | 82.3 |
| c1ccc(OC[C@]23COC[C@H]2CN(C2CCOCC2)C3)nc1 | -4.32 |
| Cc1cccc(CN2CC[C@@H]3[C@@H]2CCN3C(=O)Cc2ccsc2)n1 | 63.8 |
| c1ccc2c(c1)CC(N1CCCN(Cc3cccc4nonc34)CC1)C2 | 49 |
| FC(F)(F)c1ccnc(N2CCCCCC2)c1 | -6.52 |
| CN(CC(=O)NCC(F)(F)F)C(=O)c1ccc(C(=O)OC(C)(C)C)cc1 | 63.7 |
| CN(C)C(=O)CN1CCc2ncnc(C3CC3)c2CC1 | 48.4 |
| CCOc1ccc(SCCS(=O)(=O)CC)cc1 | 3.84 |
